From PubChem BioAssay AID1835 (Johns Hopkins Ion Channel Center, 2009)
About 750 (31%) of roughly 2,400 compounds were called active. This is one part of the list. A number with no mark means an inactive call.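 The calls were made as follows: active = median signal gain over dofetilide-blocked control wells reaching their mean plus 3 SD, so readout 1 at least 0; inactive = the rest.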

These molecules were tested against Voltage-gated inwardly rectifying potassium channel KCNH2 (Homo sapiens) (UniProt Q12809) (assay: modulators restoring hERG flux under dofetilide – cell-based, thallium flux, duplicate retest, dofetilide IC70, confirmation (AID 1835)). Conditions: hERG cell line, FluxOR thallium flux, dofetilide-blocked; at 10 µM; active compounds read high.
Sequence of Voltage-gated inwardly rectifying potassium channel KCNH2 (Homo sapiens) (Q12809 whole entry, looked up): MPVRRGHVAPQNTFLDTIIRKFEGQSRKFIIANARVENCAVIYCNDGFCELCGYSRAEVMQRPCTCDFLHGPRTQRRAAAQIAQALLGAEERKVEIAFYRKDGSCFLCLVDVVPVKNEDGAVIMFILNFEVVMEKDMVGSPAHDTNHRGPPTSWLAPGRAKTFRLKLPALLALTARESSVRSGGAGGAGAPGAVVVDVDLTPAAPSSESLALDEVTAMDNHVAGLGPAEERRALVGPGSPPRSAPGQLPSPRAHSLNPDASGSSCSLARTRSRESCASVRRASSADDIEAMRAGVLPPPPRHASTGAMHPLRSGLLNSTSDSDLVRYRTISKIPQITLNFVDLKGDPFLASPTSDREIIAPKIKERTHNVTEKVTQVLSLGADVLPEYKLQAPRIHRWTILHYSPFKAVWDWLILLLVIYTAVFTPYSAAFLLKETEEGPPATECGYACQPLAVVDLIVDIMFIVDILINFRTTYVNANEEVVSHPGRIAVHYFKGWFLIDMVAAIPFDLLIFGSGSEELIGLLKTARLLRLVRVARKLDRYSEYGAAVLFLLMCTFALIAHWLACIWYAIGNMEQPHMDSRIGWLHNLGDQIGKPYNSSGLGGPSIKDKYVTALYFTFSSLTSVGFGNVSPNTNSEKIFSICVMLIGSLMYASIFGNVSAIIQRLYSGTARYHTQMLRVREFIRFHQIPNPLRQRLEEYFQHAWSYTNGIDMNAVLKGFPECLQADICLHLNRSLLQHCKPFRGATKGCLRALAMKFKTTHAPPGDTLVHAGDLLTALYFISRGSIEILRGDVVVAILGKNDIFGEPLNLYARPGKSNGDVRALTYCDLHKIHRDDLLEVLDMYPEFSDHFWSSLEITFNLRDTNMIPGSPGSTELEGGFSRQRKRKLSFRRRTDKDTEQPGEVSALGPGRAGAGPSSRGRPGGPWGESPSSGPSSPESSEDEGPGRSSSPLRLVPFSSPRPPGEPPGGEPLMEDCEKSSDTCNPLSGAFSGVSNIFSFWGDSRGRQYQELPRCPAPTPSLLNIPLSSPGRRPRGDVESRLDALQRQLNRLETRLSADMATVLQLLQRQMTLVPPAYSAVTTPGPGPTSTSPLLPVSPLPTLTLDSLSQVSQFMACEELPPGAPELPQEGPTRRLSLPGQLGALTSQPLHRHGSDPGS

SMILES | activity increase over dofetilide control, less the hit threshold
CCCC(=O)n1nc(-c2ccccc2)nc1N | -17%
CCOc1cc(/C=C2/C(=O)ON=C2C)ccc1O | -22%
CCOC(=O)c1ccc(NC(=O)Cn2nnc(-c3ccccc3)n2)cc1 | -19%
Cc1ccc(C(=O)n2c(-c3ccccc3)cnc2SCC(=O)Nc2ccc(C)cc2C)cc1 | -8%
Cc1ccc(/C(O)=C2\C(=O)C(=O)N(Cc3cccnc3)C2c2ccccc2[N+](=O)[O-])cc1 (configuration not stated) | -26%
CCn1c(O)c(N=NC(=O)CNC(=O)c2ccccc2F)c2ccccc21 | -7%
Brc1ccc(-c2csc(N3CCCCCC3)n2)cc1 | -3%
O=C1N2CCSC2=NC1(NS(=O)(=O)c1ccccc1)C(F)(F)F (configuration not stated) | 5% (active)
COc1ccc(C(=O)c2oc3ccccc3c2N)cc1 | -12%
Cc1sc2ncnc(SCC(=O)c3ccc(O)cc3O)c2c1C | 2% (active)
COc1cccc(CN=c2c([N+](=O)[O-])nn(-c3ccccc3C)n2O)c1 | -15%
COc1ccc(/C=C/c2cc(=O)c3cc(Cl)ccc3o2)cc1 | 56% (active)
O=C(N/N=C/c1ccccn1)c1cc(-c2ccc(Br)cc2)nc2ccccc12 | -46%
COc1ccc(NC(=O)C(=O)NNC(=O)c2cccs2)c(OC)c1 | 28% (active)
Cc1nn(-c2ccccc2)c(C)c1S(=O)(=O)O | -6%
C/C(=N\NC(N)=S)c1cccnc1 | -8%
CCC(=O)Nc1cc(-c2nnc(OC)c3ccccc23)ccc1N1CCOCC1 | -1%
O=C(Nc1c[nH]c(=O)[nH]c1=O)c1ccc2c(c1)C(=O)N(c1cccc([N+](=O)[O-])c1)C2=O | -10%
Cc1ccccc1Cc1c(C)nc2c(C(=O)NCc3ccc4c(c3)OCO4)cnn2c1C | -11%
Fc1ccc(N2CCN(c3ccc4c(C(F)(F)F)cc(C(F)(F)F)nc4n3)CC2)cc1 | -8%
CN(C(=O)CCc1ccccc1)c1nnc(-c2ccncc2)s1 | -24%
O=C(NC(=S)NCCC1=CCCCC1)c1ccco1 | 50% (active)
CCCN1C(=O)/C(=C/c2ccc(C)s2)NC1=S | 71% (active)
S=c1[nH]cnc2scc(-c3ccc(Cl)cc3)c12 | 22% (active)
CC(Oc1ccc(Br)cc1)c1nc2c3ccccc3nc(=S)n2[nH]1 (configuration not stated) | 0%
O=C(O)c1cc(NN=C2c3ccccc3-c3ccccc32)ccc1Cl | -4%

SMILES | activity increase over dofetilide control, less the hit threshold
COc1ccccc1NC(=O)C(=O)NNC(=O)COc1ccc2ccccc2c1 | 94% (active)
CCc1cccc2c1NC(=O)C2(O)CC(=O)c1cccs1 (configuration not stated) | -11%
Oc1c(N=NC(=S)Nc2ccccc2F)c2ccccc2n1Cc1ccc(Cl)cc1 | -2%
O=C(NC(=S)N1CCCCCC1)c1ccc(Cl)cc1Cl | 11% (active)
CCc1ccc(NC(=O)C(=O)NNC(=O)c2ccc(OC)cc2)cc1 | 87% (active)
NS(=O)(=O)c1ccc(Sc2ccc3c(c2)CCC3)nc1 | -2%
Cc1cccc(C(=O)NC(=S)NNC(=O)c2ccc(Cl)cc2)c1 | -10%
Cc1ccccc1NC(=O)CC1S/C(=N/c2nccs2)N(C)C1=O (configuration not stated) | 0%
Cc1cc(C)c(-c2c(O)c3c(n(C)c2=O)CC(C)(C)CC3=O)c(C)c1 | -16%
Cc1[nH]n(-c2ccc(Cl)cc2)c(=O)c1/C=N/c1nnc(-c2ccccc2)s1 | 106% (active)
O=C(Cc1ccc(Cl)cc1)Nc1cccc(-c2nnc(-c3ccco3)o2)c1 | -15%
COc1ccc(-n2ncc3c2CC(C)(C)CC3NC(=O)c2cn[nH]c2)cc1 (configuration not stated) | -9%
C=CCNC(=S)N/N=C(\C)c1ccc(OC)cc1 | -4%
Cc1nc2c(C(=O)NCCc3ccccc3)c[nH]n2c(=O)c1Cl | -3%
Cc1cccc(C(=O)NC(=S)N2CCc3ccccc3C2)c1 | 32% (active)
COC(=O)c1cc(-c2ccc(C)cc2)n[nH]1 | -17%
CCOC(=O)N1CCN(C(=O)CSc2nc3c([nH]c4ccccc43)c(=O)n2CC)CC1 | 0%
Cc1ccc(O)c(C(=O)CC(=O)c2ccccc2Cl)c1 | -2%
O=C(NC(=S)N1CCN(c2ccc(F)cc2)CC1)c1cccs1 | 25% (active)
Cc1[nH]c(=O)[nH]c(=O)c1S(=O)(=O)N1CCC(C(=O)NC(C)c2ccccc2)CC1 (configuration not stated) | -4%
Nc1nonc1-n1nnc(C(=O)N/N=C/c2ccccn2)c1-c1ccccc1 | -5%
O=C(c1cncc(Br)c1)N1CCc2ccccc2C1 | -15%
CC(C)OC(=O)c1c2nc3ccccc3nc2n2c1[nH]c(=O)c1ccccc12 | 85% (active)
Cc1ccc(Nc2nc(-c3ccncc3)cs2)cc1 | -8%
CC(C)(C)c1ccc(C(=O)NC(=S)Nc2nc3c(s2)CCCC3)cc1 | 13% (active)
COc1ccc2nc(/N=C/c3c(C)[nH]n(-c4ccc(C)cc4C)c3=O)sc2c1 | 88% (active)
